# Among all 48,000 compounds or so, about 13,000 (27%) showed an effect of 50% or more. The list shows a part of the results.
# Test system: Wolbachia pipientis
# Test: Anti-Wolbachia Cell-Based Screen
# Format: functional
# Set-up: scale not given: in the data most compounds retested in dose-response had high values
# Settings: 5 µM
row,Structure (SMILES),Percent Effect
1,CCN1N=C(C(=O)N2CCCC(c3nc(C)cs3)C2)CCC1=O (configuration not stated),85.99%
2,Cc1cnc(N2CCC3(CC2)CC(NC(=O)N(C)C)CO3)nc1 (configuration not stated),3.12%
3,Cc1nc(CC(C)C)sc1C(=O)N1CCC(C2(C)OCCO2)CC1,1.957%
4,CC(O)CN(Cc1cccc(C(=O)N(C)C)c1)c1ccccc1 (configuration not stated),9.156%
5,O=C(O)C(F)(F)F.O=C([C@@H]1COC[C@H]2CN(C3CCOCC3)C[C@H]21)N1CCOCC1,8.462%
6,CC(=O)N1C[C@@H](F)[C@@H](OCc2nc3cc(C)c(C)cc3[nH]2)C1,-18.48%
7,CC(C)N(CC(N)=O)C(=O)c1cc(F)ccc1N1CCN(C)CC1,95.17%
8,N#Cc1ccc(F)c(CN2CCCC2Cn2cncn2)c1 (configuration not stated),0.2616%
9,Cc1cc(C)nc(CN(C)C(=O)c2ccccc2C2CCNC2)c1 (configuration not stated),-11.76%
10,COc1ccc(C2(C(=O)NCc3c(C)ncc4c3CCNC4)CC2)cc1,-10.04%
11,COC(=O)CSCc1nc(-c2ccc(Cl)cc2)no1,-16.66%
12,COC(=O)C1CCN(c2cc(C)nc(-c3ccncc3)n2)CC1,111%
13,CCCOC1CCCN(c2nc(COC)nc3c2cnn3C)C1 (configuration not stated),118.8%
14,CCn1cc(CNC2CC(=O)N(CCc3cccc(Cl)c3)C2)cn1 (configuration not stated),-6.807%
15,COc1ccc2c(c1)C(C(=O)N(C)CCn1ccnc1C)CC(=O)N2 (configuration not stated),-6.574%
16,O=C(C1CCCN(C2CCOCC2)C1)N1Cc2ccccc2C1 (configuration not stated),98.98%
17,Cc1nccn1CCC1CCCCN1C(=O)c1ccc2[nH]nnc2c1 (configuration not stated),-0.5329%
18,CC(C#N)CSc1ccccc1NCC(=O)NC1CCCCC1 (configuration not stated),-11.09%
19,COc1nc(C)c(C(=O)N(C)Cc2nc(-c3ccccn3)no2)s1,6.707%
20,CN(C)C(CNC(=O)c1nc(N2CCOCC2)ncc1Cl)c1cccs1 (configuration not stated),4.739%
21,Cc1ccc(C(=O)N2CCc3ncnc(C)c3CC2)cn1,-9.03%
22,COCCCNC(=O)C1(NC(=O)c2ccc3[nH]ncc3c2)CCCC1,-2%
23,Cc1csc(N2CCCN(C(=O)c3cccs3)CC2)n1,5.258%
24,O=C(NCc1ccccc1Cn1ccnc1)N1CCSCC1,-1.657%

row,Structure (SMILES),Percent Effect
1,CCN(CCC(=O)OC)C(=O)c1cc(F)cc2[nH]cnc12,-3.962%
2,CN[C@@H](CO)C(=O)NCc1cc2n(n1)CCCN(C1CCCCC1)C2,120.8%
3,CCc1nc2c(c(N3CCOCC3)n1)CCN(C(=O)N1CCCC1)CC2,-8.543%
4,Cc1ccc(CN2C[C@@H]3CCCO[C@@H]3[C@H](NC(=O)CC3CC3)C2)s1.O=C(O)C(F)(F)F,2.329%
5,Cc1ccc(Cl)cc1-n1nnnc1C1(N2CCCC2)CCCC1,-26.05%
6,Cc1nc(NS(=O)(=O)c2ccc(F)c(Br)c2)no1,-14.77%
7,O=C(O)C(F)(F)F.O=C(O)C(F)(F)F.c1cc(CNCC2OCCc3cn(CC4CC4)nc32)cs1 (configuration not stated),-9.045%
8,CN(C)Cc1nc(C(C)(C)NC(=O)c2nc3ccccc3s2)no1,8.405%
9,C[C@]1(O)CCN(Cc2cncs2)C[C@@H]1Oc1cccc(F)c1,4.149%
10,CCn1nc(C)c(CN(Cc2ccccn2)Cc2ccccc2Cl)c1C,105.5%
11,Fc1cc(CNc2nncs2)ccc1Cl,-25.14%
12,COc1ccc(CNCc2cn(C)nc2C)cc1,122.7%
13,CC(C)N1CCC(C(=O)N2CCCN(c3ccccc3)CC2)CC1,106.5%
14,CS(=O)(=O)NCc1cncc2c1CCN(C(=O)N1CCCC1)C2.Cl,112.8%
15,c1cc(-c2n[nH]c(CNc3nnc(C4CC4)o3)n2)ccn1,-23.66%
16,OCC1CCCCN1Cc1cc(O)c2cccc(F)c2n1 (configuration not stated),-10.07%
17,CN1CCCC(N2CCN(c3nc4ccccn4c3C#N)CC2)C1 (configuration not stated),6.11%
18,COCCN1CCN(CC(=O)N(C)Cc2ccccc2)CC1C (configuration not stated),2.857%
19,COc1cccc(-c2n[nH]cc2C(=O)NC(C)CC(=O)O)c1 (configuration not stated),-19.78%
20,CCN1CCN(Cc2ccnc(-c3cccnc3)n2)CC1.O=C(O)CC(O)(CC(=O)O)C(=O)O,-7.954%
21,CCN1CCC(Cn2ccc3ccc(C(=O)OC)cc3c2=O)C1 (configuration not stated),-7.454%
22,CC(=O)N1[C@H](Cn2cncn2)C[C@@H]2CN(CC3CC3)CC[C@@H]21.O=C(O)C(F)(F)F,-0.2509%
23,O=C(CCc1ccco1)Nc1ncn(CC(=O)N2CCCCCC2)n1,1.429%
24,Cn1nnc2c1CCN(C(=O)C1CC1)C2COCCN1CCCC1.O=C(O)C(F)(F)F (configuration not stated),-5.654%

row,Structure (SMILES),Percent Effect
1,C[C@@H]1CN(C(=O)c2c[nH]c(=O)c(Cl)c2)CC[C@@]1(O)C1CCOCC1,3.711%
2,O=C(C1CCOCC1)N1CC[C@@H](O)[C@@H]1Cc1ccccc1,90.42%
3,CC(C)Cc1ncc2c(n1)CN(c1nccc(N(C)C)n1)C2,-11.83%
4,CCS(=O)(=O)CCn1ccc(NC(=O)CCc2cccc(C)c2)n1,-1.723%
5,CSc1ncccc1C(=O)Nc1ccc(Cn2ccccc2=O)cc1,85.69%
6,CC(C)(C)C(=O)NCCNc1cc(N2CCCC2)ncn1,-0.9567%
7,O=C(NCCCNC(=O)c1cccc(O)c1)Nc1ccc(Cl)cc1,112%
8,c1ccc(Cc2noc(CN3CCCC(Cn4cncn4)C3)n2)cc1 (configuration not stated),97.1%
9,CN1[C@@H](C(=O)NCC2CC2)C[C@@H]2CN(Cc3ccoc3)C[C@@H]21,87.47%
10,CCn1cc(CNc2ccc(Br)c(OC)c2)cn1,3.911%
11,Cc1cc(C)nc(C2CCN(C(=O)CO)CC2)n1,128.5%
12,CC(c1ccc(F)cc1)n1ccnc1-c1cc2n(n1)CCCNC2 (configuration not stated),-9.513%
13,CC(C)c1nn(CC(=O)N2CCCCC2)c(=O)c2c1cnn2C(C)(C)C,-4.82%
14,Cc1ccc2c(c1)C(NCc1ccccn1)CC2 (configuration not stated),6.59%
15,CC(C)c1noc(-c2cccc(OCC(N)=O)c2)n1,109.4%
16,COc1ccc(CNC(=O)N2CCc3sccc3C2)cc1O,11.16%
17,CC(=O)N1CCC(N2C[C@@H](F)[C@@H](OCc3nc4ncccc4[nH]3)C2)CC1,-11.9%
18,CC(C)CCN1CCC2(CCCN(c3nncs3)C2)C1.O=C(O)C(F)(F)F (configuration not stated),-9.122%
19,Clc1ccc(C2(NCc3noc(C4CC4)n3)CCC2)cc1,3.298%
20,Nc1ncc(-c2ccc(F)cc2)c(C2CCCNC2)n1 (configuration not stated),107.7%
21,COCCNC(=O)NC1(c2nc(-c3ccncc3)no2)CCCCC1,-5.967%
22,Cc1nc(C2CCN(C(=O)COC(C)C)CC2)cc(N2CCOCC2)n1,30.46%
23,O=C(Cn1ccnc1)N1C[C@@H]2CC[C@H](Oc3ccccc3F)[C@@H]2C1,91.22%
24,Cc1nnc(-c2cccc(C#N)c2)n1C1CCN(C2CC2)C1=O (configuration not stated),99.28%

# — ChEMBL document CHEMBL3988442, “University of Dundee, Small-Polar-MMV Screening Library” (2021)
